{
  "source": "PubChem BioAssay (Tox21)",
  "note": "Records with an inconclusive call do not appear. Activity calls are given as the source filed them. Calls follow the shape of the dose curve; as a rule, active = well fitted cell-killing curve with a large enough effect in the repeat runs; inconclusive = weak or mixed curves, or effect the other way; inactive = no such curve, though single readings can be large or run the other way. % is scaled to controls: 0 for no effect and ±100 for the full control effect.",
  "data": [
    {"test": "qHTS assay to identify small molecule antagonists of the glucocorticoid receptor (GR) signaling pathway - cell viability counter screen (AID 720693); also: nearly all actives have a fitted effect of over 55% in size", "conditions": "GR-bla HeLa viability, CellTiter-Glo luminescence, 18 h, with 5 nM dexamethasone present; series mostly up to 58.5 µM; viability change, negative = cytotoxic: at the top concentration", "source_text": "National Center for Advancing Translational Sciences [NCATS]\nNIH Chemical Genomics Center [NCGC]\nU.S. Environmental Protection Agency [EPA]\nNational Institutes of Environmental Health Sciences [NIEHS]\nNational Toxicology Program [NTP]\nU.S. Food and Drug Administration [FDA]\nThe Glucocorticoid receptor (GR) is one of the members of the nuclear receptor family of ligand-dependent transcription factors. GR plays a critical role in carbohydrate, protein and lipid metabolisms and programmed cell death. CellSensor GR-bla HeLa cell line (Invitrogen) contains a beta-lactamase reporter gene under the control of the glucocorticoid response element stably integrated into HeLa cells, a cervical cancer cell line that expresses glucocorticoid receptor. The activation of the reporter gene under culture conditions can be detected by fluorescence intensity. This cell line has been used to screen the Tox21 10K compound library and to identify the compounds that inhibit the GR signaling. The cytotoxicity of the Tox21 compound library against the GR-bla HeLa cell line was tested in parallel by measuring the cell viability using CellTiter-Glo assay in the same wells.\nTox21 Assay Protocol Summary:\nThe GR-bla HeLa cells were dispensed at 1500 cells/5 ul/well in 1536-well black wall/clear bottom plates using a Multidrop Combi (ThermoFisher Scientific, Waltham, MA) dispenser. After the assay plates were incubated at a 37 C/5% CO2 incubator for 4 hours, 23 nL of compounds dissolved in DMSO, positive controls or DMSO only was transferred to the assay plate by a pintool station (Kalypsys, San Diego, CA), followed by addition of 1 uL of dexamethasone (5 nM, final concentration in the well). The plates were incubated at 37 C for 18 hours. After 1 uL of LiveBLAzerTM B/G FRET substrate was added using a Flying Reagent Dispenser (Aurora Discovery, San Diego, CA), the plates were incubated at room temperature (RT) for 2 hours, and fluorescence intensity was measured by an Envision plate reader (PerkinElmer, Shelton, CT). After measurement of bla assay, 3 ul CellTiter-Glo (Promega, Madison, WI) was added to measure the cytotoxicity and the plates were then incubated at RT for 30 min. The luminescence was measured using a ViewLux (Perkin Elmer) plate reader.", "values": [
      {"smiles": "CCCCCCOC(=O)CCCCC(=O)OCCCCCC", "viability change, negative = cytotoxic": "9.52% (inactive)"},
      {"smiles": "CCN(CC)CCOCCOC(=O)C1(c2ccccc2)CCCC1", "viability change, negative = cytotoxic": "-5.42% (inactive)"},
      {"smiles": "N=c1nc(N2CCCCC2)cc(N)n1O", "viability change, negative = cytotoxic": "-2.55% (inactive)"},
      {"smiles": "Nc1cc(=O)[nH]c(N)n1", "viability change, negative = cytotoxic": "6.12% (inactive)"},
      {"smiles": "OCCCC1CCCCC1", "viability change, negative = cytotoxic": "-15.5% (inactive)"},
      {"smiles": "NC(=O)c1ccc(N)cc1", "viability change, negative = cytotoxic": "0.63% (inactive)"},
      {"smiles": "CN(C(=O)c1c(O)c2ccccc2n(C)c1=O)c1ccccc1", "viability change, negative = cytotoxic": "4.87% (inactive)"},
      {"smiles": "CCC=O", "viability change, negative = cytotoxic": "-12.8% [at 78.9 µM] (inactive)"},
      {"smiles": "OC1CCCCC1c1ccccc1", "note": "(stereo not given)", "viability change, negative = cytotoxic": "9.06% (inactive)"},
      {"smiles": "CC(C[N+](C)(C)C)OC(N)=O", "note": "(stereo not given)", "viability change, negative = cytotoxic": "3.9% (inactive)"},
      {"smiles": "C/C=C(\\C)C#N", "viability change, negative = cytotoxic": "21.8% (inactive)"},
      {"smiles": "CCCCCOC(=O)CCCCC", "viability change, negative = cytotoxic": "1.55% (inactive)"},
      {"smiles": "NCCc1cnc[nH]1", "viability change, negative = cytotoxic": "-7.37% (inactive)"},
      {"smiles": "O=C(O)CN(CCOCCOCCN(CC(=O)O)CC(=O)O)CC(=O)O", "viability change, negative = cytotoxic": "2.2% (inactive)"},
      {"smiles": "NS(=O)(=O)c1cc2c(cc1Cl)NC(C1CC3C=CC1C3)NS2(=O)=O", "note": "(stereo not given)", "viability change, negative = cytotoxic": "-0.624% (inactive)"},
      {"smiles": "c1cnc(N2CCN(Cc3ccc4c(c3)OCO4)CC2)nc1", "viability change, negative = cytotoxic": "-0.205% (inactive)"},
      {"smiles": "C1CN(CCOCCN2CCOCC2)CCO1", "viability change, negative = cytotoxic": "6.55% (inactive)"},
      {"smiles": "CC(C)(C)c1ccc(O)c(O)c1", "viability change, negative = cytotoxic": "-26.1% [at 78.9 µM] (inactive)"},
      {"smiles": "CC1(C)CO[C@@H](CC(=O)O)CN1", "viability change, negative = cytotoxic": "3.36% (inactive)"},
      {"smiles": "FC(F)OC(Cl)C(F)(F)F", "note": "(stereo not given)", "outcome": "inactive"},
      {"smiles": "NC(=O)c1cn(Cc2c(F)cccc2F)nn1", "viability change, negative = cytotoxic": "6.99% (inactive)"},
      {"smiles": "O=C1NC(=O)[C@@]2(CCOc3ccc(F)cc32)N1", "viability change, negative = cytotoxic": "16.4% (inactive)"},
      {"smiles": "CC/C=C\\CC/C=C/C(OCC)OCC", "viability change, negative = cytotoxic": "-4.56% (inactive)"},
      {"smiles": "COc1c(N2C[C@@H]3CCCN[C@@H]3C2)c(F)cc2c(=O)c(C(=O)O)cn(C3CC3)c12", "outcome": "inactive"},
      {"smiles": "CC[N+](C)(C)c1cccc(O)c1", "viability change, negative = cytotoxic": "-6.36% [at 27 µM] (inactive)"},
      {"smiles": "CN1CCC(=C2c3ccccc3CC(=O)c3sccc32)CC1", "viability change, negative = cytotoxic": "-1.64% (inactive)"},
      {"smiles": "O=C(O)CCCc1ccccc1", "viability change, negative = cytotoxic": "6.84% (inactive)"},
      {"smiles": "FC1(F)C(F)(F)C(F)(F)C2(F)C(F)(F)C(F)(F)C(F)(F)C(F)(F)C2(F)C1(F)F", "note": "(stereo not given)", "viability change, negative = cytotoxic": "-3.19% (inactive)"},
      {"smiles": "O=C1CCCN1C1CCCCC1", "viability change, negative = cytotoxic": "16.2% (inactive)"},
      {"smiles": "CN(C)CCCN1c2ccccc2CCc2ccc(Cl)cc21", "viability change, negative = cytotoxic": "9.28% (inactive)"},
      {"smiles": "O=c1cc(CO)occ1O", "outcome": "inactive"},
      {"smiles": "C=CCCCCCCCCC=O", "viability change, negative = cytotoxic": "0.993% (inactive)"},
      {"smiles": "Cn1cc(S(C)=O)c(=O)c2ccc(F)cc21", "note": "(stereo not given)", "viability change, negative = cytotoxic": "0.601% (inactive)"},
      {"smiles": "CC(C)(c1ccc(O)cc1)c1ccc(O)cc1", "viability change, negative = cytotoxic": "-2.43% (inactive)"},
      {"smiles": "NC(=O)c1ccc([N+](=O)[O-])cc1", "viability change, negative = cytotoxic": "1.19% (inactive)"},
      {"smiles": "c1ccc([C@H]2CN3CCSC3=N2)cc1", "viability change, negative = cytotoxic": "-5.32% (inactive)"},
      {"smiles": "O=c1[nH]c(=O)n([C@H]2C[C@H](O)[C@@H](CO)O2)cc1I", "viability change, negative = cytotoxic": "-15.3% [at 27 µM] (inactive)"},
      {"smiles": "c1ccc(CC2=NCCN2)cc1", "viability change, negative = cytotoxic": "-7.85% [at 27 µM] (inactive)"},
      {"smiles": "Cc1cc(O)cc2c1O[C@](C)(CCC[C@H](C)CCC[C@H](C)CCCC(C)C)CC2", "viability change, negative = cytotoxic": "-2.05% (inactive)"},
      {"smiles": "C=C(C)CS(=O)(=O)O", "viability change, negative = cytotoxic": "3.96% (inactive)"}
    ]}
  ]
}
